Activity calls are given as the source filed them. Rule for the calls: active = hit-call score of the fitted dose curve at least 0.9, where 1 is the maximum; inactive = score below 0.9.
What was measured:
Conditions in all cases: mRNA level, 48 h; actives raise or lower the signal
[1] = read-out: Ezrin (EZR), EZR (gene 7430); test: LTEA_HepaRG_EZR: Life Technologies and Expression Analysis (LTEA) Assay for Ezrin (EZR) using HepaRG (AID 2283491)
Outline: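 Gain or loss of EZR mRNA is scored relative to 0.5% DMSO in human HepaRG cultures treated 48 h with test chemicals in duplicate, eight half-log concentrations from 100 uM.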

[2] = read-out: Cytochrome P450 3A7 (Homo sapiens) (UniProt P24462); test: LTEA_HepaRG_CYP3A7: Life Technologies and Expression Analysis (LTEA) Assay for CYP3A7 using HepaRG (AID 2283492)
Outline: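 CYP3A7 transcript measured by qRT-PCR (ACTB, GAPDH, POLR2A normalization) after 48 h chemical exposure of HepaRG cells in duplicate. Eight half-log concentrations, maximum 100 uM, 0.5% DMSO vehicle; bidirectional curve fitting against DMSO baseline.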

[3] = read-out: CYP3A5 (gene 1577); test: LTEA_HepaRG_CYP3A5: Life Technologies and Expression Analysis (LTEA) Assay for CYP3A5 using HepaRG (AID 2283493)
Outline: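 HepaRG cells, plated 48 h then in serum-free induction medium, dosed in duplicate for 48 h with eight half-log concentrations up to 100 uM in 0.5% DMSO. Gene mRNA by Fluidigm TaqMan qRT-PCR, normalized to ACTB, GAPDH, POLR2A.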

[4] = read-out: Cytochrome P450 4A22 (Homo sapiens) (UniProt Q5TCH4); test: LTEA_HepaRG_CYP4A22: Life Technologies and Expression Analysis (LTEA) Assay for Cytochrome P450 4A22 (CYP4A22) using HepaRG (AID 2283495)
Outline: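 Gene expression measured by qRT-PCR against three housekeeping genes (ACTB, GAPDH, POLR2A), with gain or loss fitted relative to 0.5% DMSO vehicle. HepaRG cultures received 48 h chemical treatment, top concentration 100 uM, half-log steps, duplicate wells.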

[5] = read-out: Cytochrome P450 7A1 (Homo sapiens) (UniProt P22680); test: LTEA_HepaRG_CYP7A1: Life Technologies and Expression Analysis (LTEA) Assay for Cytochrome P450 7A1 (CYP7A1) using HepaRG (AID 2283496)
Outline: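 HepaRG cells plated 48 h, then switched to serum-free induction medium and exposed in duplicate for 48 h to 8-point half-log series from 100 uM in 0.5% DMSO. CYP7A1 mRNA by qRT-PCR (TaqMan), normalized to ACTB/GAPDH/POLR2A; bidirectional fit versus DMSO.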

[6] = read-out: Glutathione S-Transferase (GSTA2), GSTA2 (gene 2939); test: LTEA_HepaRG_GSTA2: Life Technologies and Expression Analysis (LTEA) Assay for Glutathione S-Transferase (GSTA2) using HepaRG (AID 2283497)
Outline: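 Human HepaRG cells, plated 48 h, then exposed in serum-free induction medium for 48 h to eight half-log concentrations up to 100 uM in 0.5% DMSO, duplicate. GSTA2 mRNA by qRT-PCR, normalized to ACTB/GAPDH/POLR2A; bidirectional fit versus DMSO.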

[7] = read-out: growth arrest and DNA damage 45 (GADD45G), GADD45G (gene 10912); test: LTEA_HepaRG_GADD45G: Life Technologies and Expression Analysis (LTEA) Assay for growth arrest and DNA damage 45 (GADD45G) using HepaRG (AID 2283499)
Outline: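 GADD45G transcript level by qRT-PCR (housekeeping-normalized: ACTB, GAPDH, POLR2A) after 48 h chemical treatment of a single HepaRG lot in serum-free induction medium; eight-point half-log series up to 100 uM in 0.5% DMSO, duplicates, up- or down-regulation scored.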

[8] = read-out: Glutamate-cysteine ligase regulatory (GCLM), GCLM (gene 2730); test: LTEA_HepaRG_GCLM: Life Technologies and Expression Analysis (LTEA) Assay for Glutamate-cysteine ligase regulatory (GCLM) using HepaRG (AID 2283500)
Outline: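 Differentiated HepaRG cells exposed 48 h in serum-free induction medium to eight half-log concentrations up to 100 uM (0.5% DMSO). GCLM mRNA by TaqMan qRT-PCR, normalized to ACTB, GAPDH and POLR2A; bidirectional fit versus DMSO.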

[9] = read-out: Glutathione S-transferase M3 (GSTM3), GSTM3 (gene 2947); test: LTEA_HepaRG_GSTM3: Life Technologies and Expression Analysis (LTEA) Assay for Glutathione S-transferase M3 (GSTM3) using HepaRG (AID 2283501)
Outline: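 GSTM3 transcript levels came from Fluidigm TaqMan qRT-PCR normalized to three housekeeping genes, fitted in both directions against DMSO. HepaRG cultures received chemicals for 48 h in serum-free induction medium (0.5% DMSO), 8 half-log concentrations up to 100 uM, duplicate.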

[10] = read-out: Heat shock 70 kDa protein 1 (HSPA1A), gene 3303; test: LTEA_HepaRG_HSPA1A: Life Technologies and Expression Analysis (LTEA) Assay for Heat shock 70 kDa protein 1 (HSPA1A) using HepaRG (AID 2283502)
Outline: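 Human HepaRG cells in serum-free induction medium were exposed in duplicate for 48 h to 8 half-log concentrations, highest 100 uM, in 0.5% DMSO. HSPA1A mRNA read by TaqMan qRT-PCR, normalized to ACTB, GAPDH, POLR2A, fitted bidirectionally against DMSO.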

[11] = read-out: Hypoxia-inducible factor 1-alpha (Homo sapiens) (UniProt Q16665); test: LTEA_HepaRG_HIF1A: Life Technologies and Expression Analysis (LTEA) Assay for Hypoxia-inducible factor 1 (HIF1A) Trancription factor using HepaRG (AID 2283503)
Outline: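 Differentiated HepaRG cells in serum-free induction medium exposed 48 h, in duplicate, to 8-point half-log series from 100 uM in 0.5% DMSO. HIF1A mRNA measured by TaqMan qRT-PCR, normalized to ACTB/GAPDH/POLR2A, fitted bidirectionally versus DMSO.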

[12] = read-out: 3-Hydroxy-3-Methylglutaryl-CoA Synthase 2 (HMGCS2), HMGCS2 (gene 3158); test: LTEA_HepaRG_HMGCS2: Life Technologies and Expression Analysis (LTEA) Assay for 3-Hydroxy-3-Methylglutaryl-CoA Synthase 2 (HMGCS2) using HepaRG (AID 2283504)
Outline: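 Readout is HMGCS2 transcript by qRT-PCR, housekeeping-normalised (ACTB/GAPDH/POLR2A) and fitted bidirectionally against 0.5% DMSO. Differentiated HepaRG cells received chemicals 48 h, duplicate wells, eight half-log concentrations topping at 100 uM.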

[13] = read-out: HGF (gene 3082); test: LTEA_HepaRG_HGF: Life Technologies and Expression Analysis (LTEA) Assay for Hepatocyte Growth Facto (HGF) using HepaRG (AID 2283505)
Outline: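 HGF transcript was quantified by TaqMan qRT-PCR against three housekeeping genes after 48 h treatment of HepaRG cells. Exposure ran in duplicate over eight half-log steps topping at 100 uM in 0.5% DMSO vehicle.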

[14] = read-out: Insulin Like Growth Factor 1 (IGF1), IGF1 (gene 3479); test: LTEA_HepaRG_IGF1: Life Technologies and Expression Analysis (LTEA) Assay for Insulin Like Growth Factor 1 (IGF1) using HepaRG (AID 2283506)
Outline: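 Differentiated HepaRG cells in serum-free induction medium, exposed 48 h in duplicate to 8 half-log concentrations up to 100 uM in 0.5% DMSO. IGF1 mRNA by Fluidigm qRT-PCR, normalised to ACTB, GAPDH and POLR2A.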

[15] = read-out: Intercellular Adhesion Molecule 1 (ICAM1), ICAM1 (gene 3383); test: LTEA_HepaRG_ICAM1: Life Technologies and Expression Analysis (LTEA) Assay for Intercellular Adhesion Molecule 1 (ICAM1) using HepaRG (AID 2283507)
Outline: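 ICAM1 transcript levels measured by qRT-PCR, normalized to three housekeeping genes (ACTB, GAPDH, POLR2A), after 48 h chemical exposure of HepaRG cells. Duplicate eight-point half-log series from 100 uM in 0.5% DMSO; gain or loss fitted against vehicle.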

[16] = read-out: Insulin-like growth factor-binding protein 1 (IGFBP1), IGFBP1 (gene 3484); test: LTEA_HepaRG_IGFBP1: Life Technologies and Expression Analysis (LTEA) Assay for Insulin-like growth factor-binding protein 1 (IGFBP1) using HepaRG (AID 2283508)
Outline: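 Read-out is qRT-PCR transcript level normalized to three housekeeping genes, fitted in both directions against 0.5% DMSO. Differentiated HepaRG cells received eight half-log concentrations (top 100 uM) in duplicate for 48 h in serum-free induction medium.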

[17] = read-out: Interleukin 6 Receptor (IL6R), IL6R (gene 3570); test: LTEA_HepaRG_IL6R: Life Technologies and Expression Analysis (LTEA) Assay for Interleukin 6 Receptor (IL6R) using HepaRG (AID 2283510)
Outline: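 Differentiated HepaRG cells, plated 48 h, then exposed in duplicate for 48 h in serum-free induction medium to 8 half-log concentrations (top 100 uM, 0.5% DMSO). IL6R mRNA measured by TaqMan qRT-PCR, normalized to ACTB/GAPDH/POLR2A; bidirectional fit vs DMSO.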

[18] = read-out: Glutamate-cysteine ligase catalytic (GCLC), GCLC (gene 2729); test: LTEA_HepaRG_GCLC: Life Technologies and Expression Analysis (LTEA) Assay for Glutamate-cysteine ligase catalytic (GCLC) using HepaRG (AID 2283498)
Outline: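 Differentiated human HepaRG cells, plated 48 h then switched to serum-free induction medium, were exposed in duplicate for 48 h to 8 half-log concentrations topping at 100 uM in 0.5% DMSO. GCLC mRNA was quantified by qRT-PCR against ACTB, GAPDH and POLR2A.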

Measured: AC50

Sequence of Cytochrome P450 3A7 (Homo sapiens) (P24462 whole entry, looked up): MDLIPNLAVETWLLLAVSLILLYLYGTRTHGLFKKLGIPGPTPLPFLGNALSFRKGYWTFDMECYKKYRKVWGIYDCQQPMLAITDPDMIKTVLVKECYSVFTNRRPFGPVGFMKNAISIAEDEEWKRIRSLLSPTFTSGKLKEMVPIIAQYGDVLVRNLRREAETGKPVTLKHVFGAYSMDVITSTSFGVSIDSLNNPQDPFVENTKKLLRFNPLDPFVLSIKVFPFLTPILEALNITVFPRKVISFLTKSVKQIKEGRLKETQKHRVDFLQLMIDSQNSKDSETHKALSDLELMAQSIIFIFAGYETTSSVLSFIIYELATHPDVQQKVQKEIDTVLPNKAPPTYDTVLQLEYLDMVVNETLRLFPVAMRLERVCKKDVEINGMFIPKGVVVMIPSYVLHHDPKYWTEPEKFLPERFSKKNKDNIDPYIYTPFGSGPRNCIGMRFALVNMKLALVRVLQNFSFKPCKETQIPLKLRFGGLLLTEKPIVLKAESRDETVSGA
Sequence of Hypoxia-inducible factor 1-alpha (Homo sapiens) (Q16665 whole entry, looked up): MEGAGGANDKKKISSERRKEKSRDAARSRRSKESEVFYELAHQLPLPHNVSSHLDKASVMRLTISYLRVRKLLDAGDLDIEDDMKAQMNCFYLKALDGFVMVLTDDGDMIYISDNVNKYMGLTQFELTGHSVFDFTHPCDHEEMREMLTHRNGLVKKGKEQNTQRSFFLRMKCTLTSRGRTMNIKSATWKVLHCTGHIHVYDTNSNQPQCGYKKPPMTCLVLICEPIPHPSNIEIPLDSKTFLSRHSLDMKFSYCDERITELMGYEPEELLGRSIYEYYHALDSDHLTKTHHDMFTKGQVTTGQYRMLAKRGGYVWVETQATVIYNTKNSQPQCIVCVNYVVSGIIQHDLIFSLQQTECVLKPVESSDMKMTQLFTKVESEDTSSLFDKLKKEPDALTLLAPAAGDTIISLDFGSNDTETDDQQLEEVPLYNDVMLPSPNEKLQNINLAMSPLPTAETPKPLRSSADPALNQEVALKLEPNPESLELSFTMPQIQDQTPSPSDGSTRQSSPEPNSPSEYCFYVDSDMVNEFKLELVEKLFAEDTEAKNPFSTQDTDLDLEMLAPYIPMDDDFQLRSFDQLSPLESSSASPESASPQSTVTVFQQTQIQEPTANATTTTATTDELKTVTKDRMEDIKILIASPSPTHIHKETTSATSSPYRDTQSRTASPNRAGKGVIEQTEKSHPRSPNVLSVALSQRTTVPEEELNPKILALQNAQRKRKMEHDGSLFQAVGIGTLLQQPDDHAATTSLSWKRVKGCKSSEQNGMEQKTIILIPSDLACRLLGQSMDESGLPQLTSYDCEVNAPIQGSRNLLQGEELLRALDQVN

CC(C)=CCCC(C)CCO (stereo not drawn)
not listed: [18]
inactive: all other assays above

COc1ccc(/C=C/S(=O)(=O)NC(=O)c2ccc(C)cc2Cl)cc1
active: [2] 20.1 µM | [6] 80.8 µM
not listed: [8] | [10]
inactive: all other assays above

Cc1ccc(C)c(O)c1
not listed: [8] | [10] | [18]
inactive: all other assays above

CC[C@H]1CC[C@H](NCc2cc3c(cc2OC)[C@H]2C[C@H]2C(=O)N3C)[C@H](c2ccccc2)N1
active: [2] 8.34 µM | [3] 50 µM | [4] 76.8 µM | [7] 50 µM
not listed: [8] | [10] | [18]
inactive: all other assays above

Reference: PubChem BioAssay (EPA / NIEHS)
